PRMT1 inh: inhibitors of human PRMT1 | AID 652257 | recombinant PRMT1, activity-based probe fluorescence polarization | Q99873 | 1.3% of 370,000 active | inhibition, % at 2.79 µM;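 active = inhibition above about 21% made by adding two undisclosed values, limit read from the data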
ABHD5 PLIN5 PPI: inhibitors of human ABHD5-perilipin-5 interaction. Q00G26+Q8WTS1. Split G. princeps luciferase complementation, luminescence, 4 h. inhibition, % at 4 µM. 0.78% of 360,000 active. AID 602281;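 active = inhibition above the mean inhibition across every tested compound plus 3 SD, cut at about 22% in these data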;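 also: 0% = DMSO only wells and the 100% control is not disclosed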
TLR4-MyD88 BLA: blocks binding of human TLR4 to MyD88; O00206+Q99836; HeLa CL3-4 TLR4/MyD88 BLA complementation, FRET ratio; inhibition, % at 8.4 µM; 0.18% of 200,000 active; AID 861; in the data active = inhibition above about 25%;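 also: 0% = vehicle and 100% = reference inhibitor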
NOD2-RIPK2 inh: inhibitors of human NOD2-RIPK2 interaction; O43353; CHO BLA complementation NOD2-RIPK2, CCF4 ratio; inhibition, % at 4.98 µM; 0.38% of 360,000 active; AID 624267; in the data active = inhibition above about 21%;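 also: 0% = vehicle only and 100% = reference blocker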
Exocytosis inh: lytic granule exocytosis inhibition. inhibition, % at 10 µM. TALL-104 LAMP-1 surface exposure, flow cytometry; cells stimulated with thapsigargin and PMA. 0.66% of 360,000 active;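 active = inhibition above about 55%, limit read from the data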
TLR9-MyD88 block: inhibitors of human TLR9-MyD88 binding | Q9NR96+Q99836 | CHO BLA complementation TLR9-MyD88, CCF4 FRET ratio | inhibition, % at 4.98 µM | 0.21% of 340,000 active;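 active = inhibition above the mean over all tested compounds plus 3 SD, cut at about 21% in these data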;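 also: 0% = DMSO only wells and 100% = clavulanate BLA inhibitor control wells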
Numbers without * were called inactive. Only some compounds are listed: those with a hit (about 2.6% of all), similar ones and a draw of the others.

Screening CCN(CC)C(=O)c1ccc2c(c1)C1C(Cl)C(Sc3ccccc3[N+](=O)[O-])CC1C(C(=O)O)N2 (stereo unspecified) returned ABHD5 PLIN5 PPI 23.0*, NOD2-RIPK2 inh -7.6, Exocytosis inh -2.3 and TLR9-MyD88 block 8.1.
For O=C1NC(=S)NC(=O)C1c1ccccc1 the results were PRMT1 inh 3.2, ABHD5 PLIN5 PPI 4.7, NOD2-RIPK2 inh -7.3, Exocytosis inh -1.0 and TLR9-MyD88 block 7.1.
Screening Cc1cc(C)cc(N2C(=O)NC(=O)/C(=C\C=C\c3ccco3)C2=O)c1 returned PRMT1 inh 14.5, ABHD5 PLIN5 PPI 23.0*, TLR4-MyD88 BLA 1.7, NOD2-RIPK2 inh 3.5, Exocytosis inh 50.0 and TLR9-MyD88 block -1.6.
For CCC1(CCC(C)C)C(=O)NC(=O)N(c2ccccc2)C1=O (stereo unspecified) the results were PRMT1 inh -4.9, ABHD5 PLIN5 PPI -1.8, NOD2-RIPK2 inh -10.7 and Exocytosis inh 13.6.
CC(C)c1ccc(N2C(=O)NC(=O)/C(=C/C=C/c3ccco3)C2=O)cc1 was read as PRMT1 inh 9.2, ABHD5 PLIN5 PPI 22.1*, TLR4-MyD88 BLA 3.1, NOD2-RIPK2 inh -12.5, Exocytosis inh 5.6 and TLR9-MyD88 block 1.0.
`O=C1NC(=O)N(Cc2ccccc2)C(=O)/C1=C\c1ccco1` gave PRMT1 inh 17.4, ABHD5 PLIN5 PPI 3.7, TLR4-MyD88 BLA 7.8, NOD2-RIPK2 inh -1.2, Exocytosis inh 2.2 and TLR9-MyD88 block -3.6.
For Cc1ccc(N2C(=O)NC(=O)/C(=C/C=C/c3ccco3)C2=O)cc1 the results were PRMT1 inh 24.0*, ABHD5 PLIN5 PPI 16.6, TLR4-MyD88 BLA 2.0, NOD2-RIPK2 inh -11.0, Exocytosis inh 45.6 and TLR9-MyD88 block -5.2.
For COc1ccc2nc(/N=C/c3c(O)n(-c4cccc(Cl)c4)c(=O)[nH]c3=O)sc2c1 the results were PRMT1 inh 1.7, ABHD5 PLIN5 PPI 22.9*, TLR4-MyD88 BLA -7.4, NOD2-RIPK2 inh -3.2, Exocytosis inh 10.2 and TLR9-MyD88 block 2.6.
`COc1ccc(OCC(=O)N2CCCC(N3CCN(c4ccccc4C)CC3)C2)cc1` (stereo unspecified) gave PRMT1 inh 1.4, ABHD5 PLIN5 PPI 3.2, NOD2-RIPK2 inh -9.1, Exocytosis inh 0.3 and TLR9-MyD88 block -0.2.
For CCN(CC)C(=O)c1ccc2c(c1)C1C=CCC1C(C(=O)O)N2 (stereo unspecified) the results were PRMT1 inh 49.0*, ABHD5 PLIN5 PPI 8.7, NOD2-RIPK2 inh -4.4, Exocytosis inh -3.3 and TLR9-MyD88 block -2.3.
For O=C1NC(=O)N(Cc2ccco2)C(=O)/C1=C/c1cccn1CCOc1ccccc1Cl the results were PRMT1 inh 21.9*, ABHD5 PLIN5 PPI 0.5, TLR4-MyD88 BLA 10.3, NOD2-RIPK2 inh 12.1, Exocytosis inh -4.6 and TLR9-MyD88 block -3.3.
Cc1ccc(Sc2ccc(C=C3C(=O)N(C)C(=O)N(C)C3=O)o2)cc1 was read as PRMT1 inh 10.3, ABHD5 PLIN5 PPI 1.4, TLR4-MyD88 BLA -7.1, NOD2-RIPK2 inh 5.2, Exocytosis inh 73.9* and TLR9-MyD88 block 6.6.
Screening O=C1NC(=O)N(c2ccccc2)C(=O)/C1=C\C=C\c1ccccc1 returned PRMT1 inh 6.8, ABHD5 PLIN5 PPI 20.7, NOD2-RIPK2 inh 4.0 and Exocytosis inh 7.8.
Screening CSc1ncc(/C=C2/C(=O)NC(=O)N(c3ccc(C)cc3)C2=O)cn1 returned PRMT1 inh 3.2, ABHD5 PLIN5 PPI 18.3, TLR4-MyD88 BLA 11.1, NOD2-RIPK2 inh 1.9, Exocytosis inh 0.5 and TLR9-MyD88 block -6.7.
`N#CCC[C@@H]1CC[C@]2(CCCN(Cc3ccncc3)C2)O1` gave PRMT1 inh 1.6.
For CCN(CC)c1ccc(/C=C2\C(=O)NC(=O)N(Cc3ccco3)C2=O)cc1 the results were PRMT1 inh 22.3*, ABHD5 PLIN5 PPI 8.5, TLR4-MyD88 BLA 6.7, NOD2-RIPK2 inh -10.2, Exocytosis inh -2.5 and TLR9-MyD88 block 6.8.
Screening CN1C2CCC1CC(OC(=O)c1ccc(Cl)cc1)C2 (stereo unspecified) returned PRMT1 inh -3.5, ABHD5 PLIN5 PPI -0.3, TLR4-MyD88 BLA 0.9, NOD2-RIPK2 inh -1.3, Exocytosis inh 4.2 and TLR9-MyD88 block 6.1.

Source: PubChem
